Assay [1] has as its target Lysosomal acid glucosylceramidase (Homo sapiens) (UniProt P04062). The assay is described as follows: Glucocerebrosidase-p2 (AID 348; in the data active = potency below about 10 µM; also: potency is read from the fitted curve at half-maximal effect). To be noted: purified GBA, blue fluorogenic substrate, 40 min. The method, boiled down:
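Normal human glucocerebrosidase (0.2 nM) with blue fluorogenic substrate (80 uM final) in citrate/phosphate pH 5.9 with 10mM sodium taurocholate, 0.01% tween-20; 40 min RT, NaOH/glycine stop; fluorescence Ex 365/Em 440; AC50 from a titration from 0.6 nM upwards.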

Assay [2] can be described thus: AP1 Signaling Pathway (AID 357; active = well fitted curve in either direction with a large enough effect, not every such curve was filed as active;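 also: ME-180 reporter cells stimulated with EGF at its EC50 level; % is scaled to controls: 0 for no effect and ±100 for the full control effect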). To be noted: ME-180 AP-1-bla reporter, EGF-induced, beta-lactamase ratio, 5 h; at 7.69 µM (top of the series) unless noted. The method, boiled down: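 First, ME-180 AP-1-bla cells were cultured overnight at 37 °C in low-serum Opti-MEM. Next, titrated compounds with EC50 EGF were incubated 5 hours. Finally, CCF4 was added for 2.5 hours and the 460/530 nm ratio recorded.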

The target of assay [3] is Cytochrome P450 1A2 (Homo sapiens) (UniProt P05177). The assay is described as follows: p450-cyp1a2 (AID 410; calls by dose curve; also: potency is read from the fitted curve at half-maximal effect). To be noted: recombinant CYP1A2, luciferin-ME demethylation, luminescence; series mostly up to 57 µM. Put shortly: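 Luminescent demethylation readout: Luciferin-ME (100uM, equal to Km) turned over by 20nM CYP1A2 for 60 min at room temperature after NADPH regeneration addition, following 10 min compound preincubation. Normalization used 57 uM furafylline as full inhibition.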

Assay [4] in a line: NFAT Signaling Pathway (AID 444; active = well fitted curve in either direction with a large enough effect, not every such curve was filed as active;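 also: carbachol stimulus at about its EC50 of 1 µM final; % is scaled to controls: 0 for no effect and ±100 for the full control effect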). To be noted: Jurkat NFAT-bla M1, carbachol, beta-lactamase ratio, 5 h; at 7.69 µM (top of the series) unless noted. Put shortly: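 Read-out: CCF4 FRET ratio (460 nm/530 nm) after 1 h RT dye loading, used for %activity and AC50 from titration series. Cells: Jurkat NFAT-β-lactamase/M1 line, treated with compound plus 1 uM carbachol for 5 h, 37 °C.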

A short description of assay [5]: Stat Signaling Pathway (AID 446; active = well fitted curve in either direction with a large enough effect, not every such curve was filed as active;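 also: ME-180 cervical cancer cells given 40 pM IL-6 alongside compound; SIE-controlled beta-lactamase reporter measured as 460/530 nm FRET emission ratio; % is scaled to controls: 0 for no effect and ±100 for the full control effect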). To be noted: ME-180 SIE beta-lactamase reporter, IL-6 stimulated, 5 h; at 7.69 µM (top of the series) unless noted. The method, boiled down: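 Overnight-plated ME-180 cells bearing a STAT Inducible Element beta-lactamase reporter; 5 h co-exposure to compound and 40 pM IL-6; values normalized to 300 pM IL-6 and 125 nM JAK inhibitor controls.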

Assay [6] addresses Mitogen-activated protein kinase 10 (Mus musculus) (UniProt Q61831). The assay is described as follows: JNK3 AlphaScreen Assay (AID 530; active = well fitted curve in either direction with a large enough effect, not every such curve was filed as active;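 also: kinase came from lysate of stimulated human HepG2 cells; signal reports phosphorylation of biotinylated GST-cJun 1-79 at Ser73 with 10 µM ATP; % is scaled to controls: 0 for no effect and ±100 for the full control effect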). Conditions: JNK3 lysate, c-Jun phosphorylation; series mostly up to 57.1 µM. The method, boiled down:
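qHTS titrations with 15 min compound pre-incubation before adding ATP (10 uM final). Read-out: AlphaScreen of Ser73-phosphorylated biotin-GST-cJun using HepG2 lysate JNK3 activated by IL-1β and TNFα.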
(Bead proximity is the source of the signal in Alpha formats.)

Assay [7] has as its target Dual specificity protein kinase CLK4 (Homo sapiens) (UniProt Q9HAZ1). The assay is described as follows: qHTS Assay for Inhibitors of CDC-like Kinase 4 (Kinase-Glo Assay) (AID 1770). Also: % is scaled to controls: 0 for no effect and ±100 for the full control effect; nearly all actives have a fitted effect of over 65% in size. To be noted: recombinant Clk4, Kinase-Glo ATP depletion luminescence; series mostly up to 66.7 µM. Put shortly:
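Substrate mix (RS peptide 100 uM, ATP 1 uM) dispensed, compound pinned in, then Clk4 added to 25 nM final. Incubated 4.5 h at RT; Kinase-Glo reagent added, luminescence read after 5 min.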

For assay [8] the target is unchanged. The assay is described as follows: qHTS Assay for Inhibitors of CDC-like Kinase 4 (ADP-Glo Assay) (AID 1771). Also: % is scaled to controls: 0 for no effect and ±100 for the full control effect; nearly all actives have a fitted effect of over 70% in size. Conditions: recombinant CLK4, ADP-Glo luminescence; series mostly up to 80 µM. The method, boiled down:
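ADP production was read by ADP-Glo luminescence after residual ATP depletion, following 1 h room-temperature reaction of 25 nM Clk4, 1 uM ATP and 100 uM RS peptide with MgCl2, EGTA, DTT and Triton X-100.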

Assay [9] shares this target. The assay is described as follows: qHTS Assay for Inhibitors of CDC-like Kinase 4 (ADP-FP Assay) (AID 1795).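 Also: recombinant human CLK4 phosphorylating RS repeat peptide at 1 µM ATP; % is scaled to controls: 0 for no effect and ±100 for the full control effect; nearly all actives have a fitted effect of over 60% in size.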 Conditions: Transcreener ADP fluorescence polarization; series mostly up to 50 µM. Put shortly:
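Clk4 6.25 nM; RS peptide 100 uM; ATP 1 uM; 25 mM Tris pH 7.5, 10 mM MgCl2; 1 h reaction. ADP detected via antibody/orange tracer FP displacement; TG003 positive control.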

In assay [10] the target is Ubiquitin carboxyl-terminal hydrolase 1 (Homo sapiens) (UniProt O94782). The assay is described as follows: Inhibitors of USP1/UAF1: Pilot qHTS (AID 504865).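 Also: rhodamine fluorescence freed from ubiquitin-rhodamine substrate followed over time; top concentration of the series differs between compounds; % is scaled to controls: 0 for no effect and ±100 for the full control effect; nearly all actives have a fitted effect of over 35% in size.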 To be noted: purified USP1/UAF1, Ub-rhodamine cleavage fluorescence; series mostly up to 54.9 µM. The method, boiled down: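 In 50mM HEPES pH 7.8 containing 0.5mM EDTA, 1mM TCEP, 0.1 mg/ml BSA and 0.01% Tween-20, 1nM USP1/UAF1 is exposed to compound for 15 min, then Ub-Rho (150nM final) is added and fluorescence is read over time.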
A general note: qHTS replaces the single test concentration by a dilution series.

A short description of assay [11]: Primary qHTS for small molecule stabilizers of the endoplasmic reticulum resident proteome: Secreted ER Calcium Modulated Protein (SERCaMP) assay (AID 1508630). Also: % is scaled to controls: 0 for no effect and ±100 for the full control effect. To be noted: SH-SY5Y GLuc-SERCaMP (Gaussia luciferase released on ER calcium loss) secretion, thapsigargin, luminescence; series mostly up to 38.4 µM. Put shortly: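 The SH-SY5Y reporter protocol was run at 3 concentrations up to 38.3 uM (primary) or 11 concentrations (follow-up): 16 h compound, 100 nM thapsigargin for 4 h, then extracellular luciferase luminescence.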

For assay [12], the target named is Glucocorticoid receptor (Homo sapiens) (UniProt P04150). The assay is described as follows: GR-GFP Redistribution (AID 450;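 active = compounds whose dose series gives a full or clear partial fitted curve of increased nuclear translocation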; also: potency is read from the fitted curve at half-maximal effect). To be noted: U2OS GR-GFP nuclear translocation, laser cytometry, 2 h.
Assay [13] shares this target. The assay is described as follows: GR-EFC Redistribution (AID 451; calls by dose curve; also: potency is read from the fitted curve at half-maximal effect). To be noted: CHO-K1 GR-EFC translocation, beta-gal luminescence, 2 h. The method, boiled down:
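Translocation of GR-ED fusion to nuclear EA restores b-gal, read by luminescence after 1 h room-temperature detection. Engineered CHO-K1 biosensor cells, 1,000/well, exposed 2 h at 37 C to titrations up to 46 uM final.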

Assay [14] can be described thus: qHTS Assay for Identification of Small Molecule Agonists for Hypoxia Response Element Signaling Pathway (AID 914; active = well fitted activation curve with a large enough effect in the signal ratio, with a control signal flat, not every such curve was filed as active; the % refers to the signal ratio; also: potency is read from the fitted curve at half-maximal effect). To be noted: ME-180 (cervical carcinoma) HRE-bla reporter, beta-lactamase ratio, CoCl2, 17 h; activation: active compounds read high. The method, boiled down:
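A beta-lactamase reporter under hypoxia response element control in ME-180 cells served as the system. Compound titrations plus EC50 CoCl2 ran 17 h at 37 degrees Celsius; AC50 values were fitted from %Activity.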

Assay [15] has as its target Cytochrome P450 2C9 (Homo sapiens) (UniProt P11712). The assay is described as follows: qHTS Assay for Inhibitors and Substrates of Cytochrome P450 2C9 (AID 883). Also: potency is read from the fitted curve at half-maximal effect; nearly all actives have a fitted effect of over 60% in size. Conditions: recombinant CYP2C9, luciferin-H luminescence, 60 min; series mostly up to 57.1 µM. The method, boiled down:
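Turnover of Luciferin-H (100uM, KM) by 10nM human CYP2C9 was measured over 60 min at 37C with NADPH regeneration; inhibitors and some substrates reduce luminescence. Data normalized to sulphaphenazole 57uM.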

Assay [16] has as its target Cytochrome P450 3A4 (Homo sapiens) (UniProt P08684). The assay is described as follows: qHTS Assay for Inhibitors and Substrates of Cytochrome P450 3A4 (AID 884). Also: potency is read from the fitted curve at half-maximal effect; nearly all actives have a fitted effect of over 50% in size. To be noted: recombinant CYP3A4, Luciferin-PPXE luminescence; series mostly up to 57.1 µM. The method, boiled down: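 Luminescent readout of luciferin produced by CYP3A4 (20 nM) dealkylation of Luciferin-PPXE, 25 uM (its KM). NADPH-driven reaction ran 60 min at RT after 10 min compound preincubation; data scaled to 57 uM ketoconazole as 100% inhibition.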

The target is the same in assay [17]. The assay is described as follows: qHTS Assay for Activators of Cytochrome P450 3A4 (AID 885). Also: nearly all actives have a fitted effect of over 65% in size. Conditions: recombinant CYP3A4, Luciferin-PPXE luminescence, 60 min; series mostly up to 57.1 µM. Put shortly:
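Using 20nM recombinant human CYP3A4 in potassium phosphate (200mM), substrate Luciferin-PPXE at 25uM, luminescent luciferin detection followed a 60-min RT NADPH reaction; data scaled to 57 uM ketoconazole.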

For assay [18], the target named is Cytochrome P450 2C19 (Homo sapiens) (UniProt P33261). The assay is described as follows: qHTS Assay for Inhibitors and Substrates of Cytochrome P450 2C19 (AID 899). Also: potency is read from the fitted curve at half-maximal effect; nearly all actives have a fitted effect of over 60% in size. Conditions: recombinant CYP2C19, luciferin-H EGE luminescence; series mostly up to 57.1 µM. Put shortly: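 Reactions contain 5nM enzyme, 10uM Luciferin-H EGE (KM) and 50mM KPO4; compound preincubates 10 min at 37C, NADPH regeneration starts turnover for 60 min. Luminescence after detection reagent gives activity.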

In assay [19] the target is 3',5'-cyclic-AMP phosphodiesterase 4B (Homo sapiens) (UniProt Q07343). The assay is described as follows: qHTS Assay for Inhibitors of PDE-IV (AID 607; active = well fitted activation curve with a large enough effect in the main read-out, with a control signal flat, not every such curve was filed as active; also: % of control where 0% means no effect). Conditions: HEK293 ACTOne CNG channel cells, membrane potential fluorescence; series mostly up to 22.9 µM. The method, boiled down: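 Live HEK293 cells with a modified cyclic nucleotide-gated (CNG) channel report intracellular cAMP via membrane-potential dye fluorescence (ex 535/em 590 nm). Endogenous PDE-IV was targeted. Compounds were tested at up to 22.9 uM final; RO 20-1724 100 uM served as control.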

A number with no mark means an inactive call. Results filed as inconclusive are left out. Activity calls are given as the source filed them. Unless noted, calls follow the shape of the dose curve; as a rule, active = well fitted curve in the direction sought with a large enough effect; inconclusive = small, poorly fitted or top-dose-only effect, or another doubt; inactive = no such curve, though single readings can be large; an effect the other way counts as inactive or inconclusive. Bounds are passed on as bounds.

Chain of Cytochrome P450 3A4 (Homo sapiens) (P08684 whole entry, looked up): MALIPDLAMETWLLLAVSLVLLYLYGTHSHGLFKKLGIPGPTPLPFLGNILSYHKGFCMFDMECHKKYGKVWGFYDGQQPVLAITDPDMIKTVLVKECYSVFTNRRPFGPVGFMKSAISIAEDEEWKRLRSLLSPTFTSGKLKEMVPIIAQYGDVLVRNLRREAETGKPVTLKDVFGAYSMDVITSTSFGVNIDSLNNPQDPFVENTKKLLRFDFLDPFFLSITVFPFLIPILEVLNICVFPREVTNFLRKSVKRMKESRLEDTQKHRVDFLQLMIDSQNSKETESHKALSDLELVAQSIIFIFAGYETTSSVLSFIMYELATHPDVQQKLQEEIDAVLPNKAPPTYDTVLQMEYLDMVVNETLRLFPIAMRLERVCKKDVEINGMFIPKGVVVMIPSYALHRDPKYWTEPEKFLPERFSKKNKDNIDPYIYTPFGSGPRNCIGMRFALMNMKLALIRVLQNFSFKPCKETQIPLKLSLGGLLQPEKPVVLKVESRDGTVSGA
Chain of Cytochrome P450 1A2 (Homo sapiens) (P05177 whole entry, looked up): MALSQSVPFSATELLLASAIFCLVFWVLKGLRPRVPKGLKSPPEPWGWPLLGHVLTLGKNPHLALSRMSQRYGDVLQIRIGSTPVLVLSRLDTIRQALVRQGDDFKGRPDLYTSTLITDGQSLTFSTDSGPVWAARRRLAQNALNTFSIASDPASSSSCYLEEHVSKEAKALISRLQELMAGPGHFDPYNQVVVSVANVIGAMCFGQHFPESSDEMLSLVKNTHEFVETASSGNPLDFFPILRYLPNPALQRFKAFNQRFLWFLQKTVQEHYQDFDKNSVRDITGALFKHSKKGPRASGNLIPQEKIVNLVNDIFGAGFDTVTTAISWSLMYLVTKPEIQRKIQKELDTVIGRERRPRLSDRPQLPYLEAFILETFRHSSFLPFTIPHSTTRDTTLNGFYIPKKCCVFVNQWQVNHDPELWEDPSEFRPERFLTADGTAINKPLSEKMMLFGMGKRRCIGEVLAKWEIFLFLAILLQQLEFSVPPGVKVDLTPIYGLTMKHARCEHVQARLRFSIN
Chain of Ubiquitin carboxyl-terminal hydrolase 1 (Homo sapiens) (O94782 whole entry, looked up): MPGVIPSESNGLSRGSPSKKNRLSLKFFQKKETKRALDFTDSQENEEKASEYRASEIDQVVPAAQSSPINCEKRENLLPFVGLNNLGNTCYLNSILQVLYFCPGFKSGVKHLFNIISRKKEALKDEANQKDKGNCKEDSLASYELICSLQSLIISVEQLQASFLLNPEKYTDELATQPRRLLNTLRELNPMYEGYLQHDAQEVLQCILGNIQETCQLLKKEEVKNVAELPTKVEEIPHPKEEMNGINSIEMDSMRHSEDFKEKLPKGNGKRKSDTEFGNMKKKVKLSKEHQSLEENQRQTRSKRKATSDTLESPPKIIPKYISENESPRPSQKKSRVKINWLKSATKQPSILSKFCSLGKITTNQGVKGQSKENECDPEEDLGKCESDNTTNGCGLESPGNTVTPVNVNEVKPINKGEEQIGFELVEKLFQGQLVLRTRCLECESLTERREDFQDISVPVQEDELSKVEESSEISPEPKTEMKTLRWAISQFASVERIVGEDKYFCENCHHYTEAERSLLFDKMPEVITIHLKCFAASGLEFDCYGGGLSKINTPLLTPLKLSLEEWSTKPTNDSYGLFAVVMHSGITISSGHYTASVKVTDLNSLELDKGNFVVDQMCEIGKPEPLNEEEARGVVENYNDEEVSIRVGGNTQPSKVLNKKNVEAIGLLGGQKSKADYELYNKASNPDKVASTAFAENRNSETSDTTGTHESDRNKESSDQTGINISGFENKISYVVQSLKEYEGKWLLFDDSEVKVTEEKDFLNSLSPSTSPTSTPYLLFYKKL
Chain of Dual specificity protein kinase CLK4 (Homo sapiens) (Q9HAZ1 whole entry, looked up): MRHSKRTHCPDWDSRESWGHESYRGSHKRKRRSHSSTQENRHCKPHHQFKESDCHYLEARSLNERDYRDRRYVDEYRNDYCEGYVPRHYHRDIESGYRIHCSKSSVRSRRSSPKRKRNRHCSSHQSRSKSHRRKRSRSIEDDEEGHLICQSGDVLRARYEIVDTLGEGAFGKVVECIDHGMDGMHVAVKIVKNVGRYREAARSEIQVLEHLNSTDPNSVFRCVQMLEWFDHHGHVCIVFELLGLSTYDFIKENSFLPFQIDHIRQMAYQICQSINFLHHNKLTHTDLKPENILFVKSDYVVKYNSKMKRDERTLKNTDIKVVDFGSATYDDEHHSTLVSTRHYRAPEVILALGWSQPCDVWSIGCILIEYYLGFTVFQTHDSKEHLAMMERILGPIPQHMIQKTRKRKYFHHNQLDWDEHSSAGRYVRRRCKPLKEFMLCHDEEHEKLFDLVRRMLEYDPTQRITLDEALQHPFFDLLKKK
Chain of Lysosomal acid glucosylceramidase (Homo sapiens) (P04062 whole entry, looked up): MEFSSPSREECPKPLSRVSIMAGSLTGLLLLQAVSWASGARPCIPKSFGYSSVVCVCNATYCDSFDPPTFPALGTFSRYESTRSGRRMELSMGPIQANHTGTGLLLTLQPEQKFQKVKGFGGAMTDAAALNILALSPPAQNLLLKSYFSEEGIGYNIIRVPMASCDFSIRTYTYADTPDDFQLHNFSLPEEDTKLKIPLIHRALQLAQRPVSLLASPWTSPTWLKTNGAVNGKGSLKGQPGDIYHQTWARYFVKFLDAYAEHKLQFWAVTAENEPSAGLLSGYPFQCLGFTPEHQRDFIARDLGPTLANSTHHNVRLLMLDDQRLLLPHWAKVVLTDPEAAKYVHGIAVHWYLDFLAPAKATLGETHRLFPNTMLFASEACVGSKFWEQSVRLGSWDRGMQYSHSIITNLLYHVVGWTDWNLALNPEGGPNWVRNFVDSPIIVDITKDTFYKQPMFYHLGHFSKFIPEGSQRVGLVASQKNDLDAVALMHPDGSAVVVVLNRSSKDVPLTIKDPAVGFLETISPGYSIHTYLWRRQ
Chain of Glucocorticoid receptor (Homo sapiens) (P04150 whole entry, looked up): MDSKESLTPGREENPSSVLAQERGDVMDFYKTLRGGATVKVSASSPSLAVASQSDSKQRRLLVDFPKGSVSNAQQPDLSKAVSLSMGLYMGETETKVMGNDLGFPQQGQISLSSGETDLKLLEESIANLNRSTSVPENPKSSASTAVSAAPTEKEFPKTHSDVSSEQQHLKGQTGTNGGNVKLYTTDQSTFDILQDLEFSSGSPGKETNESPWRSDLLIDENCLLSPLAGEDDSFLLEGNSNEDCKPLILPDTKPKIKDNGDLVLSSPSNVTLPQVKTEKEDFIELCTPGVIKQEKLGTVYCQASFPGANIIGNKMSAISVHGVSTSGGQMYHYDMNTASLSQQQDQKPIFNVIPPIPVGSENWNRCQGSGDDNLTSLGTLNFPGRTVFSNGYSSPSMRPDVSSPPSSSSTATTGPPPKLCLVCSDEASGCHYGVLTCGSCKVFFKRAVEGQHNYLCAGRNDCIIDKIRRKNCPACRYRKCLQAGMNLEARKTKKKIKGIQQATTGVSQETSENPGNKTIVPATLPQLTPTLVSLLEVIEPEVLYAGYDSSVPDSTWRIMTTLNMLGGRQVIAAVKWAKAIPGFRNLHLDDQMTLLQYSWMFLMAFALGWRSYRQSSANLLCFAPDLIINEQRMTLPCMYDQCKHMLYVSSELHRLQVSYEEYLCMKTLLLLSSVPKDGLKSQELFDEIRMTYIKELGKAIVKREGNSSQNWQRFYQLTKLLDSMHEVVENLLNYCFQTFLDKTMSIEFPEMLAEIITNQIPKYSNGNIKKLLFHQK
Chain of 3',5'-cyclic-AMP phosphodiesterase 4B (Homo sapiens) (Q07343 whole entry, looked up): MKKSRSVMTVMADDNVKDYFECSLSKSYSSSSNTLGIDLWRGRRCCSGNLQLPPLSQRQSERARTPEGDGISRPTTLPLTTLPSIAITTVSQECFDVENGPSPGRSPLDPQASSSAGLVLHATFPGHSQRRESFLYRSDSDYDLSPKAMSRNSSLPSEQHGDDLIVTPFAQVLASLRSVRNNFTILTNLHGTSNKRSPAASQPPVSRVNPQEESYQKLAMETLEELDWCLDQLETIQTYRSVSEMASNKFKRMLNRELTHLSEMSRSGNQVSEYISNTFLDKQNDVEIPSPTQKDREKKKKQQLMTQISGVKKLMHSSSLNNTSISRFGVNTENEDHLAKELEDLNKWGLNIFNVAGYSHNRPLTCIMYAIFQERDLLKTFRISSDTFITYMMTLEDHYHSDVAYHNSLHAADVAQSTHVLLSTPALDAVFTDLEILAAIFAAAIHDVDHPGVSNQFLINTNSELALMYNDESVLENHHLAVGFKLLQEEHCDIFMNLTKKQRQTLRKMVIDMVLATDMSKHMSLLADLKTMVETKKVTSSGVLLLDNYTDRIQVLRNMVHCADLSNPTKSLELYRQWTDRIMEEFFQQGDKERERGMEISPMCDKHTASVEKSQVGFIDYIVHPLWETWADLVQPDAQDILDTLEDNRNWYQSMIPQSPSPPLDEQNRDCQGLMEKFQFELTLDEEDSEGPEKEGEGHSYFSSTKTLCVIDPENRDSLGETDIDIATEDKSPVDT
Chain of Cytochrome P450 2C9 (Homo sapiens) (P11712 whole entry, looked up): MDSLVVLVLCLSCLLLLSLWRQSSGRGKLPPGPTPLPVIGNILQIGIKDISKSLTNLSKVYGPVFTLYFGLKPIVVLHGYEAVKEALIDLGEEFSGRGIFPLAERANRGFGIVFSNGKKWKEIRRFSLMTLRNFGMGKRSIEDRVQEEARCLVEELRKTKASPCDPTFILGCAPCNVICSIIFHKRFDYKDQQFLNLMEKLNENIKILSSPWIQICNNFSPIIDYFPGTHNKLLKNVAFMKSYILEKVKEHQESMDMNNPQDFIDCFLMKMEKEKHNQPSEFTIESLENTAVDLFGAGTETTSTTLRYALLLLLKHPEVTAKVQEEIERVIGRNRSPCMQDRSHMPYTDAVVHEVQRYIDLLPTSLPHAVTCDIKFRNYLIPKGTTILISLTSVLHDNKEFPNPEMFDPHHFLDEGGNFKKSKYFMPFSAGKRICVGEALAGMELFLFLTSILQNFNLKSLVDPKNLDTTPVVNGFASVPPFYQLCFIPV

Regarding `N#CCCn1c(=O)c(-c2ccccc2)nc2cnc(Nc3ccccc3)nc21`, the Potency was > 11.4 µM in assay [1] and 0.794 µM (active) in assay [3]. For the same compound, the activity change, negative = inhibition was -19.8% in assay [2] and -16.9% in assay [4]. Also, the activity, negative = inhibition in assay [5] was -23.1%. Moreover, the Potency result in [6], in assay [7], in assay [8], in assay [9] and in [10] was “inactive” throughout. For the same compound, the outcome in assay [11] was inactive.

Consider `O=c1c(-c2ccc(Cl)cc2)nc2cnc(Nc3ccccc3)nc2n1C[C@H]1CCCO1`, for which the Potency is > 11.4 µM in assay [1]; 12.6 µM (active) in assay [3]; > 9.22 µM in assay [12]; > 46 µM in assay [13]; 0.126 µM (active) in [14]. In addition, the activity change, negative = inhibition in [2] was -8.65%; in assay [4], -7.53%. The Potency entry in assay [6], in [7], in assay [8], in assay [9] and in assay [10] was “inactive” each time. Besides, the outcome in assay [11] was inactive.

As for `COc1cccc(Cn2c(=O)c(-c3cccs3)nc3cncnc32)c1`, the Potency was > 11.4 µM in assay [1]; 5.01 µM (active) in assay [3]; > 9.22 µM in assay [12]; 2.51 µM (active) in assay [15]; 5.01 µM (active) in [16]; 5.01 µM (active) in [18]. For the same compound, the activity change, negative = inhibition in assay [2] was -13.8%; in assay [4], -4.4%. The activity, negative = inhibition in assay [5] was 0.799%. For the same compound, the Potency entry in assay [6], in [17], in [7], in assay [8], in assay [9] and in [10] was “inactive” in each case. The outcome in assay [11] was inactive.

For the compound `COc1ccccc1-c1cncnc1NCc1cnc(C)cn1`, the Potency in [1] was > 11.4 µM; in assay [3], 20 µM (active); in assay [13], > 46 µM; in assay [16], 1.26 µM (active). The activity change, negative = inhibition in [2] was -7.64%; in assay [4], 2.58%. The activity, negative = inhibition in assay [5] was 4.26%. Moreover, the Potency result in [6], in assay [19], in [17], in assay [7], in [8] and in assay [9] was “inactive” in each case. In addition, in [10], the Potency entry is “inactive”. In addition, the outcome in assay [11] was inactive.

With `CCNc1ncc2nc(-c3ccc(F)cc3)c(=O)n(C[C@H]3CCCO3)c2n1`, the Potency in assay [1] is > 11.4 µM; in assay [3], 1.26 µM (active); in [12], > 9.22 µM; in assay [13] it was > 46 µM. For the same compound, the activity change, negative = inhibition was -0.226% in assay [2] and 12.6% in [4]. Moreover, the Potency result in assay [6], in [7], in assay [8], in assay [9] and in assay [10] was “inactive” in each case. The outcome in assay [11] was inactive.

`COc1cccc(Cn2c(=O)cnc3cnc(OC)nc32)c1`: the Potency in [1] was > 11.4 µM; in [3], 12.6 µM (active); in assay [12], > 9.22 µM; in assay [13], > 46 µM. In addition, the figures for the activity change, negative = inhibition in assay [2] and in [4] were 17.7% and 20%, respectively. For the same compound, the Potency result in assay [6], in assay [19], in [17], in assay [7], in assay [8] and in assay [9] was “inactive” in each case. In addition, the Potency result in assay [10] is “inactive”. Further, in assay [11], the outcome was inactive.

Values taken from PubChem BioAssay (NCATS).
